Reference: PubChem BioAssay AID2567 (National Center for Advancing Translational Sciences (NCATS), 2010)
Where “and” joins values, the source holds several entries; their conditions need not be identical. Equal entries are not always repeated. Records with an inconclusive call do not appear. Calls of active or inactive are those of the source. The call rests on the fitted dose curve; in most records, active means well fitted antagonist curve with a large enough effect in the main read-out, with a control signal flat; inconclusive means small, poorly fitted or top-dose-only effect; inactive means no such curve, though single readings can be large or run the other way.

Target: Neuropeptide S receptor (Homo sapiens) (UniProt Q6W5P4)
Sequence (Q6W5P4 whole entry, looked up): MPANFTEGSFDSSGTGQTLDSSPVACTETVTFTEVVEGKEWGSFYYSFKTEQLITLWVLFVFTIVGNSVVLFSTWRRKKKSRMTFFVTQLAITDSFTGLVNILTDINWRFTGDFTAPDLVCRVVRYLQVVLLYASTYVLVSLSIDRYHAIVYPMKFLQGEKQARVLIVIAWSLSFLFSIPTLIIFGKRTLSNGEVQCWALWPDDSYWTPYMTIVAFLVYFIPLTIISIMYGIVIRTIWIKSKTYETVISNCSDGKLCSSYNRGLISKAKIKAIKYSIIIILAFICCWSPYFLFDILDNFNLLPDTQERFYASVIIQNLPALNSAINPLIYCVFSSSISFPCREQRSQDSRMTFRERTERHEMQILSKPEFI
Experiment: Confirmation Concentration-Response Assay for Antagonists of the Neuropeptide S Receptor: Calcium Signal Transduction, SAR for Probe
Conditions: CHO-NPSR cells, NPS-induced calcium fluorescence, FDSS; series mostly up to 50.9 µM; activity change, negative = inhibition: at the top concentration
Description: NIH Chemical Genomics Center [NCGC] NIH Molecular Libraries Probe Production centers Network [MLPCN] MLPCN Grant: X01-DA026210-01 Assay Submitter (PI): Heilig, Markus Alexander NCGC Assay Overview: Neuropeptide S receptor (NPSR), previously known as GPR154, is a recently de-orphanized G protein coupled receptor. Its endogenous ligand is the 20 amino acids peptide Neuropeptide S (NPS). […] NPS and its receptor are found in various tissues. Specifically they are highly expressed in brain areas that have been implicated in modulation of arousal, stress and anxiety. Central administration of NPS in mice produces an unusual profile of activity by inducing wakefulness and arousal, while at the same time suppressing anxiety. Therefore, NPSR may represent a novel drug target for the treatment of sleep and anxiety disorders. To identify NPSR antagonists, we developed a cell-based assay with transfected NPS receptor. NPS can stimulate the production of cAMP as well as release intracellular calcium in Chinese hamster ovary cells stably expressing NPS receptor. This change in intracellular calcium can be detected using a calcium indicator dye on a calcium imaging plate reader system (FDSS).
NCGC Assay Protocol Summary: A Chinese hamster ovary (CHO) cell line stably expressing the NPS receptor (CHO-NPSR) was obtained from Dr. Heilig lab at NIAAA and maintained in F-12 Kaighn's media (Invitrogen, Carlsbad, CA, 21127) supplemented with 10 % FBS, 100 units/ml penicillin, 100 ug/ml streptomycin and 250 ug/ml geneticin at 37C, 5% CO2 in a humidified atmosphere. Before the assay, aliquots of cells were frozen and stored at -135C. The assay was performed on a FDSS-7000 kinetic plate reader in 1536-well format. For both agonist (1-220s) and antagonist (221-400s) phases, the maximums of kinetic fluorescence responses were converted separately into text files using the instrument's software data export utility. Data for agonist response were normalized to the controls for basal activity (DMSO only) and 100% activation (NPS). […] AC50 values were determined from concentration-response data modeled with the standard Hill equation. NPS 1536-well FDSS assay protocol: (1) Frozen CHO-NPSR cells were thaw, washed once with fresh media and resuspended in F-12 Kaighn's media supplemented with 10 % FBS, 100 units/ml penicillin and 100 ug/ml streptomycin. Cells were plated at 3 ul/well (1200 cells) to black, clear-bottom, tissue-culture treated 1536-well plates, and then cultured at 37C, 5 % CO2 for 16 to 30 hours. (2) Add 3 ul of calcium dye (from High Performance PBX Calcium Assay Kit, BD Biosciences). The calcium dye was prepared according to the manufactory's instruction. (3) Incubation at 37C, 5 % CO2 for 60 to 120 min. (4) Load plates to FDSS-7000. The following steps were performed on FDSS-7000. (5) Record fluorescent background (Ex 480 nm, Em 520-560 nm) for 10 s. (6) Add 23 nl/well of compound in DMSO solution. The final titration for each compound was between 0.6 nM and 46 uM. Record agonist response for 210 s. (7) Add 2 ul of stimulation reagent (1X HBSS buffer, 0.1% BSA, 60 nM NPS). Record antagonist response for 140 s. Keywords: MLSMR, MLPCN, NIH Roadmap, qHTS, NCGC, NPS, Neuropeptide S Antagonists

Row | Compound | activity change, negative = inhibition | Potency
1 | Cn1c(-c2ccccc2)c(P(=S)(c2ccccc2)c2ccccc2)c2ccccc21 | 7.11% (inactive) | 
2 | Cc1nc2ccccn2c1P(=S)(c1ccccc1)c1ccccc1 |  | 9.79 µM (active)
3 | C[C@H]1CCCC(=O)CCCCCc2cc(O)cc(O)c2C(=O)O1 | 10.8% [at 19.3 µM] (inactive) | 
4 | C=C1C(=O)O[C@@H]2C[C@@H](C)[C@@H]3C=CC(=O)[C@@]3(C)[C@@H](OC(=O)CC(=O)O[C@H]3[C@@H]4C(=C)C(=O)O[C@@H]4C[C@@H](C)[C@@H]4C=CC(=O)[C@]43C)[C@H]12 |  | 0.0891 µM (active)
5 | Cc1c(P(=S)(c2ccccc2)c2ccccc2)[n+]2ccccc2n1CCCc1ccccc1 |  | 0.0552 µM (active)
6 | S=P(c1ccccc1)(c1ccccc1)c1cnc2ccccn12 |  | 12.3 µM (active)
7 | Cc1c(P(=S)(c2ccccc2)c2ccccc2)[n+]2ccccc2n1CCc1ccccc1 |  | 1.38 µM (active)
8 | C=C(C=O)C[C@@H]1C[C@H](O)C2OC3C[C@]4(C)OC5/C=C\CC6OC7C(CC=CCC6OC5CCCC4OC3CC2O1)OC1CC2OC3CC(=O)OC3C[C@@H](C)C[C@@]2(C)OC1C[C@@H]7C (stereo partly drawn) |  | 0.501 µM (active)
9 | CNc1ccc2oc(C[C@H]3O[C@@]4(CC[C@H]3C)O[C@H]([C@H](C)C(=O)c3ccc[nH]3)[C@H](C)C[C@H]4C)nc2c1C(=O)O |  | 0.0158 µM (active)
10 | S=P(c1ccccc1)(c1ccccc1)c1c(-c2ccccc2)[nH]c2ccccc12 | -14.5% (inactive) | 
11 | Cn1cc(P(=S)(c2ccccc2)c2ccccc2)c2ccccc21 | -16.2% (inactive) | 
12 | CC(=O)Nc1cc([As](=O)(O)O)ccc1O | 25.2% [at 19.3 µM] (inactive) | 
13 | S=P(c1ccccc1)(c1ccccc1)c1c[n+](Cc2ccccc2)c2ccccn12 |  | 6.93 µM (active)
14 | Cc1c(P(=S)(c2ccccc2)c2ccccc2)[n+]2ccccc2n1C/C=C/c1ccccc1 |  | 0.0438 µM (active)
15 | CCOC(=O)c1c(-n2c(C)cc(C=C3C(=O)NC(=S)NC3=O)c2C)sc2c1CCCC2 |  | 2 µM (active)
16 | Cc1c(P(=S)(c2ccccc2)c2ccccc2)c2ccccc2n1C | -16.7% (inactive) | 
17 | Cc1c(P(=S)(c2ccccc2)c2ccccc2)[n+]2ccccc2n1C |  | 199 nM (active) and 251 nM (active) and 220 nM (active)
18 | Cc1c(P(=S)(c2ccccc2)c2ccccc2)[n+]2ccccc2n1Cc1ccccc1 |  | 1.74 µM (active)
